# Most compounds without a hit are left out; they make up all but 3.1% or so of the library.
# HSF1 activator – increases HSF-1 driven luciferase reporter signal; NIH3T3-HGL HSF-1 luciferase reporter, MG132, 8 h; 100% = twice DMSO control signal; activation, % at 9 µM; 1.7% of 300,000 active;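 active means mean replicate activation of at least 50% with a set share of replicates each reaching 50%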;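 further: 0% = median of the neutral control wells and 100% = twice that signal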
# HSF1 inhib – HSF1 inhibition; NIH3T3-HGL HSE-luciferase, MG132-induced, luminescence 8 h; stronger effect = lower value; activity change, negative = inhibition, % at 7.5 µM (by protocol); 0.77% of 300,000 active; AID 2098;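 active means more than half of replicate wells show activity change below -50%, luminescence cut by over half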;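 further: luciferase reports HSF-1 transcriptional activity via heat shock element; 0% = median of DMSO wells and -100% = zero luminescence signal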
# HSP90 inh – inhibitors of HSP90 luciferase refolding in rabbit reticulocyte lysate; luciferase refolding luminescence, 3 h; inhibition, % at 5.6 µM; 0.91% of 290,000 active; AID 1789;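 active means inhibition above the screen-wide mean plus 3 SD, computed separately per campaign, cut at about 16% in these data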;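 further: 0% = DMSO wells and 100% = 60 µM geldanamycin wells; inhibitors lower the luminescence because luciferase stays unfolded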
# ARNT-TACC3 inh – disrupts binding between human ARNT and TACC3. Q9Y6A5. AlphaScreen His-ARNT PAS-B/GST-TACC3 binding, luminescence; TACC3 fragment carries E629A point mutation. inhibition, % at 9.99 µM. 0.66% of 390,000 active;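 active means mean inhibition of replicates at least 50% and at least half of replicates each reaching 50%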;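 further: 0% = complete ARNT plus TACC3 wells and 100% = ARNT alone without TACC3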
# HIF activator – HIF pathway transcriptional activation; U2OS HRE-luciferase reporter, luminescence; normalized: DMSO 0%, desferrioxamine 100%; 0.32% of 300,000 active; activation, % at 7.5 µM (by protocol);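 active means mean activation of at least 10% of the iron chelator positive control signal, with at least half of replicates also reaching 10%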
# Starred values were filed as active, the others as inactive; x = no result shown.
SMILES,HSF1 activator,HSF1 inhib,HSP90 inh,ARNT-TACC3 inh,HIF activator
COc1ccc(CN(C)C[C@H]2OCCCC[C@H](C)Oc3ccc(NC(=O)Cc4ccccc4)cc3C(=O)N([C@H](C)CO)C[C@H]2C)cc1,x,x,x,2.1,x
COc1ccccc1NC(=O)N[C@H]1CC[C@@H](CCNC(=O)Cc2ccccn2)O[C@@H]1CO,x,x,x,11.7,x
C[C@@H]1CN([C@H](C)CO)C(=O)c2cc(C3=CCCC3)cnc2O[C@H]1CN(C)C(=O)Nc1ccc(C(F)(F)F)cc1,x,x,x,-1.8,x
C[C@H](CO)N1C[C@H](C)[C@H](CN(C)Cc2ccc(Oc3ccccc3)cc2)Oc2ccc(N(C)C)cc2CC1=O,x,x,x,5.6,x
O=C(Oc1c(CN2CCOCC2)cc(Cl)c2cccnc12)c1ccccc1Cl,5.5,-4.5,-0.2,70.8*,-0.5
CC(=O)c1cccc(NC(=S)NC(=O)c2cccc(Cl)c2)c1,56.2*,37.3,-3.0,-4.1,3.5
CCn1c(COc2ccccc2)nnc1SCc1ccc(C#N)cc1,55.8*,38.4,0.1,-25.4,0.4
O=C(NC1CCCN(Cc2ccccc2F)C1)c1cccs1 (configuration not stated),62.2*,32.1,1.8,-0.9,-0.8
Cc1ccc2c(c1)N(Cc1ccc([N+](=O)[O-])cc1)C=NS2(=O)=O,-70.9,-64.8*,-3.5,13.0,-10.6
CCCNC(=O)[C@H]1[C@H](CO)[C@H]2Cn3c(ccc(C4=CCCCC4)c3=O)[C@@H]1N2CC,x,x,x,-11.3,x
Nc1ccc(NC(=O)c2ccc(C(=O)Nc3ccc(N)cc3)cc2)cc1,23.9,1.2,-0.8,-5.5,-0.1
O=C(COC(=O)c1cncc(Br)c1)NCc1ccccc1,53.2*,14.1,-3.3,-1.3,-0.4
CO[C@@H]1CN(C)C(=O)c2cc(NS(C)(=O)=O)ccc2OC[C@@H](C)N(C(=O)NC(C)C)C[C@H]1C,x,x,x,-0.1,x
CC(C)Cn1c(/C=C/c2ccccc2)nc2ccccc21,88.6*,52.6,3.5,8.9,2.1
CC(=NNC(=S)N1CCN(C2CCCCCC2)CC1)c1ccccn1,x,x,x,76.6*,x
Cc1cccc(NC(=O)c2ccc([N+](=O)[O-])o2)c1C,20.2,30.7,7.0,-1.7,-0.9
CC(NC(=O)c1ccccc1Br)c1ccc2c(c1)CCCC2 (configuration not stated),59.4*,20.8,3.1,-19.4,0.1
C/C(=N\NC(=O)C1CCCN(S(=O)(=O)c2ccccc2)C1)c1ccccn1 (configuration not stated),22.0,10.7,-0.8,53.0*,-0.1
O=C(C[C@H]1CC[C@H]2[C@@H](COC[C@H](O)CN2Cc2ccc3c(c2)OCO3)O1)N1CCCCC1,x,x,x,9.5,x
c1ccc(N2CCN(Cc3nc4ccccc4[nH]3)CC2)nc1,-1.1,-3.3,-3.9,1.5,-1.3
CCC(=O)Nc1ccc2c(c1)ncn2-c1ccc(OC)cc1,12.0,-1.5,-2.7,-3.5,1.2
C(=C\c1ccccc1)/CSc1nnc(-c2ccccn2)n1Cc1ccco1,38.8,18.4,4.1,8.5,1.3
O=C(NCc1ccc2c(c1)OCO2)[C@@H]1[C@@H](CO)[C@@H]2Cn3c(cccc3=O)[C@H]1N2Cc1ccncc1,x,x,x,-0.3,x
CCOC(=O)N1CCN(C2CC(=O)N(c3ccc(Cl)c(Cl)c3)C2=O)CC1 (configuration not stated),x,x,2.1,3.4,x
O=S(=O)(CS(=O)(=O)c1ccccc1)c1ccccc1,x,x,x,-2.1,x
SMILES,HSF1 activator,HSF1 inhib,HSP90 inh,ARNT-TACC3 inh,HIF activator
CC(=NNC(=S)N1CCN(c2ccccn2)CC1)c1nccs1,-134.7,-134.7,x,66.2*,x
O=C(Nc1cccc(-c2cn3ccccc3n2)c1)C1CC1,6.3,5.3,0.9,3.5,37.3*
CN(C)/N=C/C=C1\CCC/C(=C/c2cccs2)C1=O,75.8*,41.1,-1.3,5.4,10.3*
COc1ccc(N=NC2=C(O)CC(C)(C)CC2=O)cc1,58.2*,45.0,-3.1,-7.2,1.5
NC(=O)C[N+]1(CC#CC(O)(c2ccccc2)c2ccccc2)CCCC1,-74.6,-69.0*,3.7,-6.4,-0.5
CC(C)(C)c1ccc(C(=O)N2CCNCC2)cc1,9.2,5.3,-0.7,0.5,-0.2
C[C@H](CO)N1C[C@H](C)[C@H](CN(C)C(=O)Nc2ccc(F)cc2)OCCCC[C@H](C)Oc2ccc(NS(=O)(=O)c3ccc(Cl)cc3)cc2C1=O,x,x,x,-6.0,x
CCCNC(=O)C[C@@H]1C[C@H]2c3cc(NS(=O)(=O)c4cccc(OC)c4)ccc3O[C@H]2[C@@H](CO)O1,x,x,x,-9.7,x

# Source: PubChem BioAssay (several laboratories)
